# Screens (PubChem)
# The list is not random: actives were taken first. Their share in the collection is about 2.5%.
# Cruzain Triton – blocks cruzain activity in presence of Triton detergent. P25779. purified cruzain, Z-FR-AMC fluorescence, 0.01% Triton. Potency, µM, for inactives: max response, negative = inhibition, most hits filed as inhibitors. actives 0.43% (n = 200,000);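 note: plate controls were neutral wells for no effect and buffer without enzyme for full effect; nearly all actives have a fitted effect of over 40% in size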
# Target sequence (P25779 123-467 limits assumed): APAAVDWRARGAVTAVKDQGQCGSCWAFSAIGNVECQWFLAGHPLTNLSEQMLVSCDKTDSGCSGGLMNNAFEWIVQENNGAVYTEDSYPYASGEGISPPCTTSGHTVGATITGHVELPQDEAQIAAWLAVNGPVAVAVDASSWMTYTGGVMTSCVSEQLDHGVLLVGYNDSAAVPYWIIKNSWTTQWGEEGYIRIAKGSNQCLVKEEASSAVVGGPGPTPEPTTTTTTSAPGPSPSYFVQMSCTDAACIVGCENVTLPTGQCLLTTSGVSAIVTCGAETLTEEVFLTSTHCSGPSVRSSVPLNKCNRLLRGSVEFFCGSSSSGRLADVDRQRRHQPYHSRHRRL
#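 15 min RT preincubation of 1.5 nM cruzain with compound, then 2 uM Z-FR-AMC added; kinetic AMC fluorescence, 60 s delta. Triton X-100 0.01%, pH 5.5.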
# Cruzain inh noDet – blocks cruzain activity in detergent-free assay; P25779; purified cruzain, Z-FR-AMC fluorescence, no detergent; Potency, µM, for the others: max response, negative = inhibition, actives largely listed as inhibitors; actives 2.3% (n = 200,000); AID 1476;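 note: plate controls were enzyme without inhibitor for no effect and buffer without enzyme for full effect; nearly all actives have a fitted effect of over 40% in size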
#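 Purified cruzain at 1.5 nM, pre-incubated 15 min with compound at room temperature in 100 mM sodium acetate pH 5.5, 5 mM DTT, 0.00005% Triton X-100. Reaction started with 2 uM Z-FR-AMC; AMC fluorescence increase over 60 s gives rate.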
# Active calls of the source: *; ? = inconclusive; ! = a repeat was not active. Calls come from the whole dose curve; as a rule, active = well fitted curve in the direction sought with a large enough effect; inconclusive = small, poorly fitted or top-dose-only effect, or another doubt; inactive = no such curve, though single readings can be large; an effect the other way counts as inactive or inconclusive. Potency is the fitted concentration of half-maximal effect.
SMILES,Cruzain Triton,Cruzain inh noDet
Cc1cc(C)c2nc(SCC(=O)Nc3ccc(S(=O)(=O)N4CCCC4)cc3)c(C)cc2c1,-8%,13µM*
Oc1ccc(Cl)cc1-c1cc(-c2cccc(Br)c2)n[nH]1,-4%,13µM*
CCOC(=O)C1=C(N)Oc2ccc(Br)cc2[C@@H]1[C@@H](C#N)C(=O)OCC,2%,-10%
CCSc1nc(N)c(C#N)c(-c2ccco2)c1C#N,?,20µM*
CCCOc1ccc(/C=C/C(=O)Nc2ccc([N+](=O)[O-])cc2C)cc1,2%,25µM*
CCCCCCCCCCCCOCC1CO1 (stereo unspecified),9%,-3%
COc1ccc(NC(=S)c2ccc(N(C)C)cc2)cc1,-4%,8%
Cc1ccc(/C=C/c2onc(C)c2S(=O)(=O)N2CCC(C(=O)NCc3ccc(N(C)C)cc3)CC2)cc1,0%,-7%
Cc1ccc(-c2nc(C)c(CCNC(=O)C(=O)Nc3ccc(C)c(Cl)c3)s2)cc1,1%,4%
COc1ccccc1-c1cc(-c2ccccc2)nc(SC(C(N)=O)c2ccccc2)c1C#N (stereo unspecified),5%,7.9µM*
COC(=O)c1ccccc1NC(=O)Cn1c(=O)n(-c2ccc(C)cc2)c(=O)c2ccccc21,-5%,-11%
Cc1cc(C)cc(OCC(=O)Nc2ccc(-c3nc4ccccc4o3)cc2)c1,-2%,1%
CCOc1ccc(NC(=O)/C=C/c2ccc(OC)cc2)c([N+](=O)[O-])c1,14µM*,4µM*
COc1ccc2c(c1)c(=O)c(S(=O)(=O)c1ccccc1)cn2CC(=O)Nc1ccc(C)c(Cl)c1,-5%,20µM*
Cc1cccc(NC(=O)Cn2nnc(C(=O)Nc3ccc(F)c(Cl)c3)c2N)c1,-1%,25µM*
CS(=O)(=O)Nc1c(O)ccc2c1CCC[C@H]2C1=NCCN1,5%,3%
Cc1noc(C)c1-c1cncnc1N(C)Cc1ccco1,1%,9%
Cc1ccc(-c2[nH]nc3c2C(c2ccccc2OC(=O)N2CCOCC2)C(C#N)=C(N)O3)cc1 (stereo unspecified),2%,25µM*
CCn1c(C(=O)NCc2ccc(F)cc2)cc2oc3ccccc3c21,-9%,-5%
NCCC[C@@H](CC(=O)N[C@@H]1CCNC[C@H]1C(=O)N[C@H](CC(=O)N[C@@H](CCC(=O)O)CC(=O)O)Cc1ccccc1)NC(=O)C[C@H](CO)NC(=O)[C@@H]1CCCC[C@H]1N,2%,-1%
O=C1C(C=NCc2ccncc2)=C(O)c2ccccc21,-3%,1%
COC(=O)c1ccc(CSc2nnc(C)s2)cc1,7%,-13%
OC[C@@H](O)[C@@H](O)CCc1ccccc1,3%,-1%
Cc1nc(NC(=O)c2ccccc2)sc1-c1csc(Nc2ccc(Cl)cc2Cl)n1,0%,7.9µM*
Cc1ccc(C)c(S(=O)(=O)c2nnn3c2nc(Nc2ccc(F)c(Cl)c2)c2sccc23)c1,-4%,-8%
SMILES,Cruzain Triton,Cruzain inh noDet
Cc1cc(C)cc(-n2c(SCC(=O)Nc3ccc4c(c3)OCO4)nc3c([nH]c4ccccc43)c2=O)c1,-2%,6.3µM*
Cc1ccc(S(=O)(=O)N2CCN(C(=O)CSc3ncc(C(F)(F)F)cc3Cl)CC2)cc1,-4%,7%
CCc1cc2c(nc1CC)CCN(CC/C(C)=N/O[C@@H](C)c1cc(-c3c(C)cc(C)cc3C)no1)C2,-5%,-2%
O=C(CSc1nnc(SCc2cccc3ccccc23)s1)N=Nc1c(O)[nH]c2ccccc12,-4%,7.9µM*
O=C(c1cc2sccc2n1Cc1ccc(F)cc1)N1CCN(c2nc3ccccc3s2)CC1,-2%,13µM*
O=Cc1c2[nH]c3ccccc3c2cc2[nH]c3ccccc3c12,1%,25µM*
O=c1c(-c2ccc(Cl)cc2)nc2cnc(N3CCOCC3)nc2n1Cc1ccc(F)cc1,1%,4%
CC(C)C(NC(=O)OCc1ccccc1)C(=O)O (stereo unspecified),7%,-2%
Cc1cc(C(=O)CN2C(=O)NC3(CCCc4ccccc43)C2=O)c(C)n1Cc1ccco1 (stereo unspecified),-2%,?
Cc1nc(N)sc1-c1csc(Nc2ccccn2)n1,?,13µM*
CCc1ccc(S(=O)(=O)c2c(C(=O)c3ccc(C)c(C)c3)cnc3ccccc23)cc1,-3%,13µM*
CN(C)S(=O)(=O)c1ccc(NC(=O)N2CCN(c3ccccc3Cl)CC2)cc1,-6%,1%
COc1cc(/C=C(\C#N)C(N)=O)cc(CSc2nc3ccccc3s2)c1O,-8%,-1%
Cc1cccc(-c2nc(SCCCOc3cc(C)c(Cl)c(C)c3)n3[nH]c(=O)cc3n2)c1,-1%,-1%
C=C(C)C#N,1%,-4%
Cc1ccc(-c2nnn(CC(=O)N(c3ccc(F)cc3)C(C(=O)NC(C)(C)C)c3ccco3)n2)o1 (stereo unspecified),2%,9%
CCOc1ccc(S(=O)(=O)NCCC(=O)OCN2C(=O)c3ccccc3C2=O)cc1,-7%,-8%
Cc1ccc2nc(N3CCN(c4ccc(F)cc4)CC3)c3nnnn3c2c1,-2%,-10%
O=C(c1cnccn1)N1CCC[C@@]2(CCN(C(c3ccccc3)c3ccccc3)C2)C1,2%,-15%
COc1ccc(NS(=O)(=O)c2ccc(NS(=O)(=O)c3ccc4c(c3)OCCO4)cc2)cc1,-10%,2%
COc1ccc(NC(=S)N(CCc2c(C)[nH]c3ccc(C)cc23)Cc2ccco2)cc1,-5%,?
Cc1sc(NC(=S)NC(=O)c2cccs2)nc1-c1ccc(C(C)C)cc1,0%,10µM*
Cc1ccc(NS(=O)(=O)c2cc([N+](=O)[O-])ccc2NNC(=S)Nc2cc(C)ccc2C)c(C)c1,-10%,?
CCOC(=O)c1c(-c2ccccc2)oc2ccc(N(C(C)=O)S(=O)(=O)c3cc(C)ccc3C)cc12,-3%,-10%
CCCCCCC(=O)Nc1c(O)c2ccccc2[nH]c1=O,-1%,?
SMILES,Cruzain Triton,Cruzain inh noDet
Cc1ccc2c(CC(=O)Nc3ccc(N4CCN(C)CC4)cc3C)coc2c1,1%,25µM*
COc1ccc(/C=C/c2nc3cc(-c4ccccc4)ccc3o2)cc1O,-1%,-8%
Cc1ccccc1OCC(=O)NCCc1nc2ccccc2[nH]1,5µM*,3.2µM*
Cc1c(-n2cc(C(=O)c3cc(Br)ccc3O)cc(C#N)c2=O)c(=O)n(-c2ccccc2)n1C,-3%,-6%
O=C(COc1cccc(F)c1)N[C@@H](Cc1ccccc1)c1nc2ccccc2[nH]1,13µM*,-1%
C/C1=C2N=C(/C=C3N=C(/C(C)=C4\[N-]C(C)(C5N=C1C(C)(CCC(=O)NCC(C)OP(=O)([O-])O[C@H]1C(O)C(n6cnc7cc(C)c(C)cc76)O[C@@H]1CO)C5CC(N)=O)C(C)(CC(N)=O)C4CCC(N)=O)C(C)(CC(N)=O)C\3CCC(N)=O)C(C)(C)C/2CCC(N)=O.[CH2-]C1OC(n2cnc3c(N)ncnc32)C(O)C1O.[Co] (stereo partly specified),10µM*,13µM*
COc1ccccc1OCCSc1nc(-c2ccc(C(C)(C)C)cc2)nc2cc(=O)[nH]n12,-6%,-9%
Cc1ccc(-c2nc3n(n2)C(=O)CC(c2ccc(Cl)cc2)S3)cc1 (stereo unspecified),-4%,-9%
CCCCN(CC)CCNC(=O)CN1C(=O)COc2ccc(S(=O)(=O)N3CCOCC3)cc21,2%,-3%
CCOCCCn1c(=N)c(C(=O)NCc2ccccc2)cc2c(=O)n3ccccc3nc21,-9%,-2%
CCOC(=O)c1sc(NC(=O)CSc2nc(-c3ccco3)cc(C(F)(F)F)n2)c(C(=O)OC)c1C,1%,-9%
